Laboratory results taken from PubChem BioAssay (EPA / NIEHS).
Results filed as inconclusive are left out. Activity calls are given as the source filed them. The calls were made as follows, unless noted: active = hit-call score of the fitted dose curve at least 0.9, where 1 is the maximum; inconclusive = response in the unintended direction; inactive = score below 0.9.

What was measured:
[1] = TOX21_p53_BLA_p2_viability: Viability Assessment in the Tox21 HCT-116 p53 Agonism Beta-lactamase Assay, Phase 2 (AID 2283591);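 also: actives lower the ATP signal meaning cytotoxicity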
Summary of the method: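 HCT116 p53-bla cells, 4000/well, dosed after 5 h plating (217-fold dilution of DMSO stocks) and incubated 16 h at 37C. Viability taken as cellular ATP by CellTiter-Glo luminescence after 30 min RT; signal loss marks cytotoxicity.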

[2] = TOX21_p53_BLA_p3_viability: Viability Assessment in the Tox21 HCT-116 p53 Agonism Beta-lactamase Assay, Phase 3 (AID 2283593);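 also: cells exposed to compound for 16 h before reading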
Summary of the method: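 HCT116 cells, 4000/well, dosed 5 h after plating by pin transfer (217-fold dilution from DMSO stock) and incubated 16 h at 37C, 5% CO2. Viability read as ATP luminescence with CellTiter-Glo after 30 min at room temperature.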

[3] = TOX21_p53_BLA_p4_viability: Viability Assessment in the Tox21 HCT-116 p53 Agonism Beta-lactamase Assay, Phase 4 (AID 2283597);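 also: hits lower the luminescence signal meaning cytotoxicity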
Summary of the method: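 Following a 16 h exposure at 37C, the treated HCT116 wells were first read for the FRET ratio. They were then lysed with CellTiter-Glo, and ATP luminescence was recorded after 30 min at room temperature.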

[4] = molecular target: Cellular tumor antigen p53 (Homo sapiens) (UniProt P04637); assay: TOX21_p53_BLA_p5_ratio: Tox21 HCT-116 p53 Agonism Beta-lactamase Assay, Ratio, Phase 5 (AID 2283599)
Summary of the method: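 HCT-116 p53-bla cells (4000/well) plated 5 h, dosed with compound (217-fold DMSO dilution) for 16 h at 37 C; CCF4-AM substrate 2 h at room temperature. Activity is the 460/530 nm emission ratio (405 nm excitation), fitted in gain-of-signal direction versus DMSO.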

[5] = molecular target: Cellular tumor antigen p53 (Homo sapiens) (UniProt P04637); assay: TOX21_p53_BLA_p4_ratio: Tox21 HCT-116 p53 Agonism Beta-lactamase Assay, Ratio, Phase 4 (AID 2283601)
Summary of the method: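 HCT-116 p53 beta-lactamase reporter cells (4000/well) preincubated 5 h, then compound (217-fold dilution of DMSO stock) for 16 h at 37C. CCF4-AM substrate added 2 h at room temperature; 460/530 nm emission ratio fitted upward versus DMSO.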

[6] = TOX21_p53_BLA_p5_viability: Viability Assessment in the Tox21 HCT-116 p53 Agonism Beta-lactamase Assay, Phase 5 (AID 2283600)
Summary of the method: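 After the 460/530 nm beta-lactamase measurement, the wells received an ATP-detection luciferase reagent; signal was read 30 min later at RT. Compound treatment lasted 16 h on cells pre-incubated 5 h post-seeding.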

[7] = CCTE_Harrill_HTTr_Viability_MCF7: CCTE's 6-hour Cell Viability Assessment for the High-Throughput Transcriptomics (HTTr) Platform, in MCF-7 cells cultured in DMEM + 10% fetal bovine serum, Harrill Lab (AID 2284010; active = hit-call score of the fitted dose curve at least 0.9, where 1 is the maximum; inactive = score below 0.9)
Summary of the method: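 MCF-7 cells in DMEM + 10% FBS, 384-well, exposed 6 h to an eight-point dilution series. Membrane integrity scored by high-content imaging of propidium iodide exclusion; bidirectional fit versus DMSO.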

[8] = CCTE_Harrill_HTTr_CellCount_MCF7: CCTE's Cell Proliferation Assessment for the High-Throughput Transcriptomics (HTTr) Platform, Harrill Lab (AID 2284012);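 also: cells exposed to compound for six hours; intended direction is loss of nuclei count meaning fewer cells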
Summary of the method: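 MCF7 cells exposed 6 hours to an eight-point dilution series; Hoechst-stained nuclei counted by high-content imaging. Bidirectional curve fitting against DMSO baseline.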

[9] = CCTE_Deisenroth_DEVTOX-GLR_legacy_CellCount: (Legacy) Viability Assessment in CCTE's DevTox GLR-Endo Assay, Deisenroth Lab (AID 2284331; active = hit-call score of the fitted dose curve at least 0.9, where 1 is the maximum; inactive = score below 0.9); conditions: actives raise or lower the signal
Summary of the method: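 Human pluripotent RUES2-GLR cells differentiated 48 h with two 24-h-interval exposures, 10-point 1 nM–200 uM series, 0.2% DMSO. Fixed nuclei counted by high-content imaging (5 fields/well); bidirectional fit vs DMSO, n≥4.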

[10] = system: SRY-box transcription factor 2 (SOX2) Protein Expression, Deisenroth Lab, SOX2 (gene 6657); assay: CCTE_Deisenroth_DEVTOX-GLR_Endo_SOX2: CCTE's DevTox GLR-Endo Assay Evaluation of SRY-box transcription factor 2 (SOX2) Protein Expression, Deisenroth Lab (AID 2284412)
Summary of the method: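 RUES2-GLR human pluripotent cells were seeded 24 h, then differentiated 48 h with two chemical exposures 24 h apart. Cells were fixed, nuclei stained and imaged by high-content microscopy. Endpoint is %SOX2+ cells over cell count, minus 0.2% DMSO control; 10-point series 1 nM–200 uM.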

[11] = system: SRY-box transcription factor 17 (SOX17) Protein Expression, Deisenroth Lab, SOX17 (gene 64321); assay: CCTE_Deisenroth_DEVTOX-GLR_Endo_SOX17: CCTE's DevTox GLR-Endo Assay Evaluation of SRY-box transcription factor 17 (SOX17) Protein Expression, Deisenroth Lab (AID 2284413; active = hit-call score of the fitted dose curve at least 0.9, where 1 is the maximum; inactive = score below 0.9)
Summary of the method: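 RUES2-GLR human pluripotent cells were differentiated toward endoderm for 48 h and received two compound doses 24 h apart (1 nM - 200 uM, 10 points). High-content imaging of fixed cells gave the percent SOX17+ cells per cell count, expressed as percent change versus 0.2% DMSO.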

[12] = system: Brachyury (BRA) Protein Expression, TBXT (gene 6862); assay: CCTE_Deisenroth_DEVTOX-GLR_Endo_BRA: CCTE's DevTox GLR-Endo Assay Evaluation of Brachyury (BRA) Protein Expression, Deisenroth Lab (AID 2284417; active = hit-call score of the fitted dose curve at least 0.9, where 1 is the maximum; inactive = score below 0.9)
Summary of the method: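 RUES2-GLR pluripotent cells differentiated 48 h with two chemical exposures 24 h apart, 10-point range 1 nM - 200 uM. Percentage of BRA+ cells per total count by high-content imaging, minus 0.2% DMSO control.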

[13] = CCTE_Deisenroth_DEVTOX-GLR_Endo_CellCount: Viability Assessment in CCTE's DevTox GLR-Endo Assay, Deisenroth Lab (AID 2284420; active = hit-call score of the fitted dose curve at least 0.9, where 1 is the maximum; inactive = score below 0.9)
Summary of the method: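 Percent change in nuclear-stain cell counts versus 0.2% DMSO, from high-content imaging over 5 fields per well. Over a 48 h endoderm differentiation, RUES2-GLR cells received two doses 24 h apart across a 1 nM–200 uM series, with n=4.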

[14] = system: Brachyury (BRA) Protein Expression, Deisenroth Lab, TBXT (gene 6862); assay: CCTE_Deisenroth_DEVTOX-GLR_Pluri_BRA: CCTE's DevTox GLR-Pluri Assay Evaluation of Brachyury (BRA) Protein Expression, Deisenroth Lab (AID 2284429)
Summary of the method: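 RUES2-GLR human pluripotent cells differentiated 48 hours with two chemical exposures 24 hours apart, 10-point series 1 nM–200 uM. Fixed, nuclear-stained, imaged; endpoint is percent BRA+ cells minus 0.2% DMSO control.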

[15] = CCTE_Deisenroth_DEVTOX-GLR_Pluri_CellCount: Viability Assessment in CCTE's DevTox GLR-Pluri Assay Evaluation of Total Cell Counts, Deisenroth Lab (AID 2284430; active = hit-call score of the fitted dose curve at least 0.9, where 1 is the maximum; inactive = score below 0.9)
Summary of the method: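 RUES2-GLR human pluripotent cells, seeded 24 h, then differentiated 48 h with two chemical exposures 24 h apart; 10-point series 1 nM - 200 uM. Fixed, nuclear-stained, imaged (5 fields/well); nuclei count as % change vs 0.2% DMSO.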

[16] = TOX21_PR_BLA_Followup_Agonist_viability: Viability Assessment in the Tox21 HEK293 Progesterone Receptor (PR) Agonism Beta-lactamase Follow-Up Assay (AID 2283935);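 also: signal loss means lower viability so actives are cytotoxic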
Summary of the method: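 PR-UAS-bla HEK293T cells in 2% charcoal-stripped FBS medium, plated 6 hr before compound addition, exposed 16 hr at 37C. Viability read by CellTiter-Glo ATP luminescence after 30 min at room temperature, in the same wells as the beta-lactamase readout.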

[17] = TOX21_PR_BLA_Followup_Antagonist_viability: Viability Assessment in the Tox21 HEK293 Progesterone Receptor (PR) Antagonism Beta-lactamase Follow-Up Assay (AID 2283936);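 also: hits lower the luminescence signal meaning cytotoxicity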
Summary of the method: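 PR-UAS-bla HEK293T cells (3,000/well, 2% charcoal-stripped FBS) given compound plus R5020 agonist, 16 h at 37C. CellTiter-Glo added after bla read, 30 min at room temperature; luminescence loss indicates cytotoxicity.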

PGR (gene 5241) [18] = molecular target: PGR (gene 5241) (UniProt P06401); assay: TOX21_PR_LUC_Followup_Antagonist: Tox21 HEK293 Progesterone Receptor (PR) Antagonism Luciferase Follow-Up Assay (AID 2283938);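 also: curve fitted upward as signal gain over DMSO baseline despite antagonist label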
Summary of the method: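 Luminescence from ONE-Glo was measured 30 min after reagent addition, following 16 h exposure of HEK293-PR-A-luc cells (3,000/well, plated 5 h earlier) to DMSO-dissolved compounds at 37C; DMSO served as baseline.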

[19] = TOX21_PR_LUC_Followup_Agonist_viability: Viability Assessment in the Tox21 HEK293 Progesterone Receptor (PR) Agonism Luciferase Follow-Up Assay (AID 2283941);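 also: loss of signal means cytotoxicity so actives lower viability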
Summary of the method: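 HEK293-PR-A-luc cells, kept in 10% charcoal-stripped FBS medium, were treated with compounds for 16 h at 37C. Viability read as cellular ATP by luciferase-coupled luminescence; loss of signal indicates cytotoxicity.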

PGR (gene 5241) [20] = molecular target: PGR (gene 5241) (UniProt P06401); assay: TOX21_PR_LUC_Followup_Agonist: Tox21 HEK293 Progesterone Receptor (PR) Agonism Luciferase Follow-Up Assay (AID 2283937; active = hit-call score of the fitted dose curve at least 0.9, where 1 is the maximum; inactive = score below 0.9)
Summary of the method: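 HEK293-PR-A-luc cells, conditioned 5 days in 10% charcoal-stripped FBS medium, seeded 3,000/well for 5 h, then compound-treated 16 h at 37C. ONE-Glo luminescence read after 30 min at room temperature; gain of signal versus DMSO.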

Measured: AC50

Sequence of Cellular tumor antigen p53 (Homo sapiens) (P04637 whole entry, looked up): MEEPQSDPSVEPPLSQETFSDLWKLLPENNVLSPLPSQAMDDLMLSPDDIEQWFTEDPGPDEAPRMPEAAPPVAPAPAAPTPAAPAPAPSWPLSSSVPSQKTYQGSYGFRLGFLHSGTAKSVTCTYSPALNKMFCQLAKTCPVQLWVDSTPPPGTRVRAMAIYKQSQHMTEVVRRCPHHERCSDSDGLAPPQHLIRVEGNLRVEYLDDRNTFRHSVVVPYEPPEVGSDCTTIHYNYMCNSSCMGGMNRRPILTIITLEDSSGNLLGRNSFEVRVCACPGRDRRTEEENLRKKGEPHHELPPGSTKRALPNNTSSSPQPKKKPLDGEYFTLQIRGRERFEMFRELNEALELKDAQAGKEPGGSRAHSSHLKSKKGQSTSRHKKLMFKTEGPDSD
Sequence of PGR (gene 5241) (P06401 whole entry, looked up): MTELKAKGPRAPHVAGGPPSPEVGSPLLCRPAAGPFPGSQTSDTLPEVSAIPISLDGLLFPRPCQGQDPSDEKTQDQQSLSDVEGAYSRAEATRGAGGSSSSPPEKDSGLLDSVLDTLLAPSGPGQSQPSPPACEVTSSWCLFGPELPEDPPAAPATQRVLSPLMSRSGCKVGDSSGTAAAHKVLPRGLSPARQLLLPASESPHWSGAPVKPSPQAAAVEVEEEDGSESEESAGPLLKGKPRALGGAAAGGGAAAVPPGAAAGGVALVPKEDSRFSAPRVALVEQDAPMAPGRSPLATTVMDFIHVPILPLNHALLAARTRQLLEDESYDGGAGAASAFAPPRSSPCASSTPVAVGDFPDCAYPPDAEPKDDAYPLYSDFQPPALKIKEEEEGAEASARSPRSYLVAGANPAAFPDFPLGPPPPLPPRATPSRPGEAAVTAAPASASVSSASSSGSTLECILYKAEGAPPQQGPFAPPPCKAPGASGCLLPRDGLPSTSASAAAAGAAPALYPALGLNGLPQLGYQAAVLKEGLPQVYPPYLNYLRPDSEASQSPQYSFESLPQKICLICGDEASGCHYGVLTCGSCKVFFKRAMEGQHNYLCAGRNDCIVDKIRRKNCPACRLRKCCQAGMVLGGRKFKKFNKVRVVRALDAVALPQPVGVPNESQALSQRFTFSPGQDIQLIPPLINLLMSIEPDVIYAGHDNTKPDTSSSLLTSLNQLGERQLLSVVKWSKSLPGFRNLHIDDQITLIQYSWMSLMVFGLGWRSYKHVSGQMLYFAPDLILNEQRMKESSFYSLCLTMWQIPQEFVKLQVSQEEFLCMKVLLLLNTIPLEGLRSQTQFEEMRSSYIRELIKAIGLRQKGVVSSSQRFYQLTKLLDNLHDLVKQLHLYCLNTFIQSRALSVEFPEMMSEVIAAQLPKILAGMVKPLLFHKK

O=c1[nH]ncc2ccccc12
inactive: [1] | [2] | [3] | [4] | [5]

O=c1[nH][nH]c(=O)c2cc([N+](=O)[O-])ccc12
inactive: [1] | [2] | [3] | [6]

COC(C)(OC)OC
inactive: [1] | [2] | [3] | [4] | [5]

O=C(O)CONC(=O)c1ccccc1
inactive: [1] | [2] | [3] | [4] | [6] | [5]

CCOC(=O)OCC/C(SC(=O)OCC)=C(\C)N(C=O)Cc1cnc(C)nc1N
inactive: [1] | [2] | [3] | [6]

CC(=O)CCCCn1c(=O)c2c(ncn2C)n(C)c1=O
inactive: [1] | [2] | [3] | [4] | [6] | [5] | [7] | [8]

O=c1[nH]c2ccccc2n1CCCN1CCN(C(c2ccccc2)c2ccccc2)CC1
inactive: [1] | [2] | [6]
active: [3] 31.3 µM

c1cc(CN2CCCCC2)cc(OCCCNc2nc3ccccc3s2)c1
inactive: [1] | [2] | [3] | [6]

O=C(O)/C=C/C(O)c1ccc(Cl)cc1 (stereo unspecified)
inactive: [1] | [2] | [3] | [4] | [6] | [5]

Nc1cc(Cl)c(NC2=NCCN2)c(Cl)c1
inactive: [1] | [2] | [4] | [5]

CCCCCN=C(N)N/N=C/c1c[nH]c2ccc(OC)cc12
active: [9] 5.09 µM | [10] 100 µM | [11] 5.27 µM | [12] 143 µM | [13] 5.15 µM | [14] 5.27 µM | [15] 7.83 µM
inactive: [1] | [2] | [3] | [5]

NCc1ccccc1Sc1ccccc1CO
inactive: [1] | [2] | [3] | [5]

CC(=O)Oc1ccc([N+](=O)[O-])cc1CCl
inactive: [1] | [2] | [4]

O=S(=O)(Oc1ccc(Cl)cc1)c1ccccc1
inactive: [1] | [2] | [4] | [6] | [16] | [17] | PGR (gene 5241) [18] | [19]

O=C(O)CN(CC(=O)O)CC1=CC2C(=CC1=O)Oc1cc(O)c(CN(CC(=O)O)CC(=O)O)cc1C21OC(=O)c2ccccc21 (stereo unspecified)
inactive: [1] | [2] | [6]

Cc1cc(C)c(C=C2C(=O)Nc3ccccc32)[nH]1
inactive: [1] | [2] | [3] | [6] | [16] | [17] | PGR (gene 5241) [20] | PGR (gene 5241) [18] | [19] | [7] | [8]

COc1ccc(C(=O)CCC(=O)O)c2ccccc12
inactive: [1] | [2] | [6]

O=C(CCc1ccc(O)cc1)c1c(O)cc(O)cc1O
inactive: [1] | [2] | [6] | [5]

CC(C)OC(C)C
inactive: [1] | [2] | [4] | [6] | [5]

CC(C)(CC(=O)O)C(=O)O
inactive: [1] | [2] | [4] | [6]

Cc1ccc(N(CCO)CCO)cc1
inactive: [1] | [2] | [4] | [6] | [5]

NC(=O)C1c2ccccc2CCc2ccccc21
inactive: [1] | [2] | [4]

CC(=O)Oc1cc2c(s1)CCN(C(C(=O)C1CC1)c1ccccc1F)C2 (stereo unspecified)
inactive: [1] | [2] | [6]

C=CC(=O)OCCCl
inactive: [1] | [2] | [6]

O=C(O)C(=O)Cc1ccccc1
inactive: [1] | [2] | [4] | [5]

CCOC(=O)COc1ccc2c(C)c(CCN(CC)CC)c(=O)oc2c1Cl
inactive: [1] | [2] | [4] | [6] | [5]

CCOC(=O)[C@@H](N)CS
inactive: [1] | [2] | [6] | [5]

CCN(CC)CCOCCOC(=O)C1(c2ccccc2)CCCC1
inactive: [1] | [2] | [3] | [5]

CCOC(=O)C1=C[C@@H](OC(CC)CC)[C@H](NC(C)=O)[C@@H](N)C1
inactive: [1] | [2] | [4]

CCN(CCCCOC(=O)c1ccc(OC)c(OC)c1)C(C)Cc1ccc(OC)cc1 (stereo unspecified)
inactive: [1] | [2] | [3] | [5]

CCC(C)[O-].CCC(C)[O-].CCOC(=O)/C=C(/C)[O-].[Al+3]
inactive: [1] | [2] | [6]

CC1(C)S[C@@H]2[C@H](NC(=O)C(c3ccccc3)S(=O)(=O)O)C(=O)N2[C@H]1C(=O)O (stereo partly specified)
inactive: [1] | [2] | [3] | [5]

CC(=O)c1ccc(OCC(=O)N2CCCCC2)cc1
inactive: [1] | [2] | [4] | [6] | [5]
